# Reference: PubChem BioAssay (NCATS)
# Records with an inconclusive call do not appear. Where a call stands in place of a potency, no number is given. Active and inactive are the calls of the source. Calls come from the whole dose curve; as a rule, active = well fitted curve in the direction sought with a large enough effect; inconclusive = small, poorly fitted or top-dose-only effect, or another doubt; inactive = no such curve, though single readings can be large; an effect the other way counts as inactive or inconclusive.
# System: Zika virus NS2B-NS3 protease (unlinked)
# Assay: Optimization of GU AMC qHTS for Zika virus inhibitors: Unlinked NS2B-NS3 protease assay (AID 1347151); note: nearly all actives have a fitted effect of over 80% in size
# Conditions: recombinant ZIKV NS2B-NS3 protease, fluorogenic AMC substrate; series mostly up to 52.5 µM
# How it was run: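 Noncovalent complex of NS2B hydrophilic domain and NS3 protease domain, 25 nM final, in 10 mM Tris-HCl pH 8.0, 0.01% Tween 20. AMC fluorescence change over 15 min at room temperature was fitted to a 4-parameter Hill equation.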
# Potency is the fitted concentration of half-maximal effect.
row,SMILES,Potency
1,NC[C@H](O)c1ccc(O)c(O)c1,inactive
2,O=C(O)CCc1ccc(NCc2cccc(Oc3ccccc3)c2)cc1,inactive
3,N=c1nc(N2CCCCC2)cc(N)n1O,inactive
4,O=C(O)COCCN1CCN(C(c2ccccc2)c2ccc(Cl)cc2)CC1 (stereo not given),inactive
5,NNCCc1ccccc1,inactive
6,CCCc1nn(C)c2c(=O)[nH]c(-c3cc(S(=O)(=O)N4CCN(C)CC4)ccc3OCC)nc12,inactive
7,CC(=O)Oc1ccccc1C(=O)O,26.7 µM (active)

# System: Zika virus NS2B-NS3 protease
# Assay: Primary screen GU AMC qHTS for Zika virus inhibitors (AID 1347154); note: nearly all actives have a fitted effect of over 70% in size
# Conditions: Zika NS2B-NS3 unlinked protease, AMC fluorogenic substrate; series mostly up to 54.1 µM
# How it was run: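 Unlinked Zika NS2B hydrophilic domain/NS3 protease domain noncovalent complex (25 nM final) in 10 mM Tris-HCl pH 8.0, 0.01% Tween 20, with AMC peptide substrate. Fluorescence (ex 340, em 450 nm) change over 15 min, room temperature; percent inhibition fitted to 4-parameter Hill equation.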
row,SMILES,Potency
1,O=S(=O)(N=Cc1c(O)ccc2ccccc12)c1cccs1,inactive
2,Cn1c(=O)c(F)c(Nc2ccc(I)cc2F)c2c(=O)n(C[C@@H](O)CO)cnc21,inactive
3,COc1ccc2nc(S(=O)Cc3ncc(C)c(OC)c3C)[nH]c2c1 (stereo not given),inactive
4,O=C(O)CCc1ccc(NCc2cccc(Oc3ccccc3)c2)cc1,inactive
5,COc1ccc(-c2c(-c3ccc(O)cc3O)n[nH]c2C)cc1,inactive
6,CNC(=O)c1ccc(N2C(=S)N(c3ccc(C#N)c(C(F)(F)F)c3)C(=O)C2(C)C)cc1F,inactive
7,Cc1ccc(NC(=O)c2cccc(C(C)(C)C#N)c2)cc1Nc1ccc2ncn(C)c(=O)c2c1,inactive
8,CCN(c1ccccc1)c1cc(NC)[n+](C)c(C)n1,inactive
9,CCc1ccc(CCOc2ccc(CC3SC(=O)NC3=O)cc2)nc1 (stereo not given),inactive
10,O=C(O)[C@@H](c1ccc(OCc2ccc3ccccc3n2)cc1)C1CCCC1,inactive
11,O=C(O)COCCN1CCN(C(c2ccccc2)c2ccc(Cl)cc2)CC1 (stereo not given),inactive
12,CCCCCCCc1ccc(CCc2cccc(O)c2C(=O)O)cc1,8.57 µM (active)
13,CCN(CC)CCCC(C)Nc1nc(C)cc(Nc2ccc3nc(C)cc(N)c3c2)n1 (stereo not given),inactive
14,CCOc1cc(C=C2C(=O)N(c3ccccc3)N=C2C)cc(Cl)c1OCC(=O)OC,inactive
15,CCn1c(-c2nonc2N)nc2cnc(Oc3cccc(NC(=O)c4ccc(OCCN5CCOCC5)cc4)c3)cc21,inactive
16,CCOc1ccc(Cc2cc([C@@H]3O[C@H](CO)[C@@H](O)[C@H](O)[C@@H]3O)ccc2Cl)cc1,inactive
17,CCOC(=O)C1=C[C@@]2(CC)CCCN3CCc4c(n1c1ccccc41)[C@H]32,inactive
18,Cc1ccc2c(c1)C(=O)[C@@]1(O)CCN(c3ccccc3)C1=N2,inactive
19,COc1ccc(CC2=NN3C([C@@H](CCc4ccccc4)[C@@H](C)O)=NC(C)C3C(=O)N2)cc1OC (stereo not given in full),inactive

row,SMILES,Potency
1,NNCCc1ccccc1,inactive
2,COc1ccc(C2=N[C@H](c3ccc(Cl)cc3)[C@H](c3ccc(Cl)cc3)N2C(=O)N2CCNC(=O)C2)c(OC(C)C)c1,inactive
3,Cc1cc(-c2ccc(CC(=O)Nc3ccc(-c4cccnc4)cc3)cc2)ccn1,inactive
4,C[C@]12CC[C@H](O)CC1=CC[C@@H]1[C@H]2CC[C@]2(C)C(c3cccnc3)=CC[C@H]12,inactive
5,Fc1ccc(Cl)cc1-c1nc(Nc2ccncc2)c2nccnc2n1,inactive
6,Cc1[nH]c(=O)c(C#N)cc1-c1ccncc1,inactive
7,COCCNCCCn1c(C(=O)CF)c(-c2ccc(C)cc2)c2c(N)ncnc21,inactive
8,c1ccc(-c2nn3c(c2-c2ccnc4cc(OCCN5CCOCC5)ccc24)CCC3)nc1,inactive
9,Cc1cc2c(F)c(Oc3ncnn4cc(OC[C@@H](C)O)c(C)c34)ccc2[nH]1,inactive
10,Cc1cccc(-c2nn(C(=S)Nc3ccccc3)cc2-c2ccnc3ccccc23)n1,inactive
11,N#Cc1ccc(C(c2ccc(C#N)cc2)n2cncn2)cc1,inactive
12,O=c1ncn2nc(Sc3ccc(F)cc3F)ccc2c1-c1c(Cl)cccc1Cl,inactive
13,CCCc1nn(C)c2c(=O)[nH]c(-c3cc(S(=O)(=O)N4CCN(C)CC4)ccc3OCC)nc12,inactive
14,O=C1[C@H](Cc2ccc(O)cc2)N2C(=O)CCN(C(=O)NCc3ccccc3)[C@H]2CN1Cc1cccc2ccccc12,inactive
15,CS(=O)(=O)Oc1ccc2c(NC(N)=O)c(C(=O)c3ccc(Cl)cc3Cl)oc2c1,inactive
16,CC(=O)Oc1ccccc1C(=O)O,21.2 µM (active)
17,CC(c1cc2ccccc2s1)N(O)C(N)=O (stereo not given),inactive
18,COc1ccc([C@@H]2CC(=O)c3c(O)cc(O[C@@H]4O[C@H](CO[C@@H]5O[C@@H](C)[C@H](O)[C@@H](O)[C@@H]5O)[C@@H](O)[C@H](O)[C@@H]4O)cc3O2)cc1O,inactive
19,O=C(C=Cc1ccc(/C=C/C(=O)Nc2ccc(C3=NCCN3)cc2)cc1)Nc1ccc(C2=NCCN2)cc1,inactive
